Design in all cases: scale not given: direction of the effect not stated beside the values
The target in assay [1] is Protein translocase subunit SecA (Escherichia coli (strain K12)) (UniProt P10408). Put plainly: Assay to Identify E. coli SecA ATPase Inhibitors. In kind it is functional. The conditions noted are these: 30 µM.
In assay [2] the target is T1, Ubiquitin-activating enzyme e1, putative (Leishmania donovani (strain BPK282A1)) (UniProt E9BSI1).
T1 sequence (whole entry): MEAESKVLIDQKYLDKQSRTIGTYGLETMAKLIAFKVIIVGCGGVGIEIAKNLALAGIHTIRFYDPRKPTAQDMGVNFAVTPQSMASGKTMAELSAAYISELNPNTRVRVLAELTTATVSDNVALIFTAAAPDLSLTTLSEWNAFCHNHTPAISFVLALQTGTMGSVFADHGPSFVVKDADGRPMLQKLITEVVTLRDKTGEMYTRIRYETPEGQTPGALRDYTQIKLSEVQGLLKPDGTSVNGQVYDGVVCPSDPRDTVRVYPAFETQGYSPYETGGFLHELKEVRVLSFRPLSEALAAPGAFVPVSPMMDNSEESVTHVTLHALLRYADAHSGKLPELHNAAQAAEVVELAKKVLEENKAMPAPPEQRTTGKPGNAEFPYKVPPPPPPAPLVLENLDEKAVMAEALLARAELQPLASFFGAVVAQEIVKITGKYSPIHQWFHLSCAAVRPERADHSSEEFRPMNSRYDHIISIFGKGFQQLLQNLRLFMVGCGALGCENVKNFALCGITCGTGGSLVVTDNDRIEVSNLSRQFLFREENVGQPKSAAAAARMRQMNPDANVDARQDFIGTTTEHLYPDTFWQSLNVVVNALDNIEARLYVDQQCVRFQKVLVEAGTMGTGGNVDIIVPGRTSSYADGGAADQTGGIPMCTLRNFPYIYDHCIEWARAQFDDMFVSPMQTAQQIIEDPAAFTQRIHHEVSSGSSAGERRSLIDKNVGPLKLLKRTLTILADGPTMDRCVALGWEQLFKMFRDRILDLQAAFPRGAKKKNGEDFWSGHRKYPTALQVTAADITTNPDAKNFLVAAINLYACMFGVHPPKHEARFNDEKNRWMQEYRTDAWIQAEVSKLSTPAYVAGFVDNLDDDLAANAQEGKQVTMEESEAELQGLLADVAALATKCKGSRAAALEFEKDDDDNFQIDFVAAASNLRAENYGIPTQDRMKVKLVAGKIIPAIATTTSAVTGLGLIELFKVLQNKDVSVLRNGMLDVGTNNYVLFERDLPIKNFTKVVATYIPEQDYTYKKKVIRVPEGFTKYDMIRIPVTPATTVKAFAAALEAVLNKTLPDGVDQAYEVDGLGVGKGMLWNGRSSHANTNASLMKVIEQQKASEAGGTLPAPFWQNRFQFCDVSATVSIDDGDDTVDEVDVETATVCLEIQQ
As to the kind of experiment: Leishmania donovani Ubiquitin Activating Enzyme (LdE1). The conditions noted are these: 30 µM. The assay is classed as functional.

Assay [3] deals with AMP-activated protein kinase, AMPK (Homo sapiens) (UniProt P54646+O43741+P54619+Q9UGJ0+Q9Y478+Q13131+Q9UGI9). Put plainly: AMP-dependent Kinase enzyme assay. An in vitro enzyme assay that detects ADP turnover that is directly proportional to AMPK activity. This uses naive AMPK that is activated during the assay with MK-8722. The assay is classed as functional. The conditions noted are these: 30 µM.

For assay [4], the target named is Sialic acid-binding Ig-like lectin 9 (Homo sapiens) (UniProt Q9Y336). Put plainly: Hs-Siglec9 ALPHAscreen SOP 20170721. The conditions noted are these: 10 µM.
A further assay has as its system Trypanosoma cruzi. As to the kind of experiment: Trypanosoma cruzi phosphomannomutase and mannose-1-phosphate guanylyltransferase assay. The assay is classed as functional. The conditions noted are these: 10 µM.
Assay [5] has as its target T2, Arginase-2, mitochondrial (Homo sapiens) (UniProt P78540).
T2 sequence (whole entry): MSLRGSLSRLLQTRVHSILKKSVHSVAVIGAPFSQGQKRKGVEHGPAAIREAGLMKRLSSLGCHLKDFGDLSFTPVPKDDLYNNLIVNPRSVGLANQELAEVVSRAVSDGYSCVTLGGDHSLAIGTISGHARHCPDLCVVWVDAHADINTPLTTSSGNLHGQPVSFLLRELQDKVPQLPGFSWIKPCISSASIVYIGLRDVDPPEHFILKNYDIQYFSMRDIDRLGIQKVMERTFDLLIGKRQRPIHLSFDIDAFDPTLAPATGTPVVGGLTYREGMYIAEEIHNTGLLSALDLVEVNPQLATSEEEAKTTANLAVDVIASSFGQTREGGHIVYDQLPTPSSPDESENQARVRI
As to the kind of experiment: in vitro enzyme assay to detect the production of urea directly proportional to the activity of Arginase II. Also: in the data most compounds retested in dose-response had high values. In kind it is functional. The conditions noted are these: 33.3 µM.

In assay [6] the target is T3, Proteasome subunit beta (Trypanosoma cruzi) (UniProt O96673).
T3 sequence (whole entry): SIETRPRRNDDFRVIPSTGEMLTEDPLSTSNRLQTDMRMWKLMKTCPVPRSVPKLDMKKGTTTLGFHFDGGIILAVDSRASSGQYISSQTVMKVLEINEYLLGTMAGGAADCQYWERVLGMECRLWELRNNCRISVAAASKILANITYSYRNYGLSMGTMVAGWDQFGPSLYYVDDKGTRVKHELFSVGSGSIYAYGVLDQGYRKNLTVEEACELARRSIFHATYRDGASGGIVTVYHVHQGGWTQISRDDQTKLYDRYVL
Put plainly: Trypanosoma cruzi proteasome chymotrypsin-like activity (TcProtChymo) assay. Also: in the data most compounds retested in dose-response had high values. The assay is classed as functional. The conditions noted are these: 9.37 µM.

For the next assay, the species on record is Homo sapiens. As to the kind of experiment: To identify inhibition of the IFN signalling (Jak-Stat) pathway via expression of an eGFP reporter gene under the control of an IFN-stimulated response element (ISRE) containing MxA promoter. The assay is classed as functional. The conditions noted are these: 30 µM. For orientation: Reporter assays use an easily measured gene product as a stand-in for the process of interest.

The target of assay [7] is T4, Tyrosyl-tRNA synthetase, putative (Trypanosoma cruzi (strain CL Brener)) (UniProt Q4DSP6).
T4 sequence (whole entry): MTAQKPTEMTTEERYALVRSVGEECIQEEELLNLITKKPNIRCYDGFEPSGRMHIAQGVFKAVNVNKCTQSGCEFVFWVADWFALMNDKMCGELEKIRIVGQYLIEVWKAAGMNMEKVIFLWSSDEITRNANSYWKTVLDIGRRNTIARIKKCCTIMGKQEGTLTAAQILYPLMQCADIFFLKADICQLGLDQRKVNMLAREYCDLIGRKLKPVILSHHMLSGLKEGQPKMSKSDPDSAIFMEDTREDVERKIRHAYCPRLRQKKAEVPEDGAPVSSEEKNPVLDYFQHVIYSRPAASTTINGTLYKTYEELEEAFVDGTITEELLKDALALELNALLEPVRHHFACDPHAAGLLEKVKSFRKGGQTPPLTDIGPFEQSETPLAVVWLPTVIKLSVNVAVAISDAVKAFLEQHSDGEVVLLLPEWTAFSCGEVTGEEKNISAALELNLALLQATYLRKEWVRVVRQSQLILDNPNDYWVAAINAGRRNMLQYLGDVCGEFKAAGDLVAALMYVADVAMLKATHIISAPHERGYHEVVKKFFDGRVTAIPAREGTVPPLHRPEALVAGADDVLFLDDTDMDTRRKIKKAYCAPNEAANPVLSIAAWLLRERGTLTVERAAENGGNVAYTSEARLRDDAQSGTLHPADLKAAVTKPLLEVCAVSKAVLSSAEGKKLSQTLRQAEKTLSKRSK
Put plainly: Trypanosoma cruzi tyrosyl tRNA synthetase (TcYRS) _High Tyrosine SOP. Also: in the data most compounds retested in dose-response had high values. In kind it is functional. The conditions noted are these: 30 µM.

Assay [8] addresses T4, Tyrosyl-tRNA synthetase, putative (Trypanosoma cruzi (strain CL Brener)). As to the kind of experiment: Trypanosoma cruzi tyrosyl tRNA synthetase (TcYRS) SOP. The assay is classed as functional. The conditions noted are these: 30 µM.
In assay [9] the target is Chromo domain-containing protein 1 (Saccharomyces cerevisiae (strain ATCC 204508 / S288c) (Baker's yeast)) (UniProt P32657). Put plainly: ScCHD-1 Enzyme Inhibition Assay. Also: in the data most compounds retested in dose-response had high values. In kind it is functional. The conditions noted are these: 30 µM.

Structures are written as SMILES. For some assays here: Results with a measured potency or affinity are listed apart.

Chromo domain-containing protein 1 (Saccharomyces cerevisiae (strain ATCC 204508 / S288c) (Baker's yeast)), sequence (P32657 whole entry, the tested form may be a part): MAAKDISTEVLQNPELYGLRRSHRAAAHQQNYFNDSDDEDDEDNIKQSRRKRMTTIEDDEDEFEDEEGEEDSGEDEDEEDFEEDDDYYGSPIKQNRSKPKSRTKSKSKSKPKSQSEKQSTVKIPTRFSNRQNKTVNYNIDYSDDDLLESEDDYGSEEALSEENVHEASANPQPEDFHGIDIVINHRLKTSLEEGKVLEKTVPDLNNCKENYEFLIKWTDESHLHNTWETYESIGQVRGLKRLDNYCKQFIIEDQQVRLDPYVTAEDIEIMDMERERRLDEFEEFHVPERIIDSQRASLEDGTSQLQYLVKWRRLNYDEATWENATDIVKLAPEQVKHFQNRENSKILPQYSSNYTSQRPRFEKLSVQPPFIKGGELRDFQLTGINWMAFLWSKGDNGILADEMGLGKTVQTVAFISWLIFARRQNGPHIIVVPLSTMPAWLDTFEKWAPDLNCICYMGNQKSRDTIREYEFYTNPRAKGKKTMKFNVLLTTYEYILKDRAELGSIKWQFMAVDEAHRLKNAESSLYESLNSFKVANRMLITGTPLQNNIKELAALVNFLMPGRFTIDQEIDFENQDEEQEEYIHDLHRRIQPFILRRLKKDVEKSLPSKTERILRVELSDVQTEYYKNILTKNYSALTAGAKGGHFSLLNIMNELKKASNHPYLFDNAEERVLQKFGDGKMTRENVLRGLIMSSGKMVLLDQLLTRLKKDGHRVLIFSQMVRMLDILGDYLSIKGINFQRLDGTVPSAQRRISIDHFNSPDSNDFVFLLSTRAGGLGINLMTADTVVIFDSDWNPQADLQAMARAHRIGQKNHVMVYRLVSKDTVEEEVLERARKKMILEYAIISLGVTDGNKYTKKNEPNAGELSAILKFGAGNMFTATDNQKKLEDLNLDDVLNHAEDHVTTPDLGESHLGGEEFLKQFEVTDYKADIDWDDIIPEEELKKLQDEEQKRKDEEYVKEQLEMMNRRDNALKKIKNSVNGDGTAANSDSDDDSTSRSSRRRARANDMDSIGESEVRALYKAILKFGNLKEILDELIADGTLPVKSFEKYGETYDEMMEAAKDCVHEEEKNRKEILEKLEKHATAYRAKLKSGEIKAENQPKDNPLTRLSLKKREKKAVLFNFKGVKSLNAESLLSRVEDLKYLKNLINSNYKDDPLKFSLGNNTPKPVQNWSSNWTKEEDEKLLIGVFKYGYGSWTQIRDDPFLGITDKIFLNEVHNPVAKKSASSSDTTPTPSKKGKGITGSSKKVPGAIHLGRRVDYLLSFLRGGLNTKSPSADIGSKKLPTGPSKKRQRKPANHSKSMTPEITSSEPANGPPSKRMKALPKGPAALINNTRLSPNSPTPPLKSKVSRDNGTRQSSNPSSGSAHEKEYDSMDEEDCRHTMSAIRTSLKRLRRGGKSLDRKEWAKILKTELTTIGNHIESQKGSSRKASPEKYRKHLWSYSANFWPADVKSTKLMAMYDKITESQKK
Protein translocase subunit SecA (Escherichia coli (strain K12)), sequence (P10408 whole entry): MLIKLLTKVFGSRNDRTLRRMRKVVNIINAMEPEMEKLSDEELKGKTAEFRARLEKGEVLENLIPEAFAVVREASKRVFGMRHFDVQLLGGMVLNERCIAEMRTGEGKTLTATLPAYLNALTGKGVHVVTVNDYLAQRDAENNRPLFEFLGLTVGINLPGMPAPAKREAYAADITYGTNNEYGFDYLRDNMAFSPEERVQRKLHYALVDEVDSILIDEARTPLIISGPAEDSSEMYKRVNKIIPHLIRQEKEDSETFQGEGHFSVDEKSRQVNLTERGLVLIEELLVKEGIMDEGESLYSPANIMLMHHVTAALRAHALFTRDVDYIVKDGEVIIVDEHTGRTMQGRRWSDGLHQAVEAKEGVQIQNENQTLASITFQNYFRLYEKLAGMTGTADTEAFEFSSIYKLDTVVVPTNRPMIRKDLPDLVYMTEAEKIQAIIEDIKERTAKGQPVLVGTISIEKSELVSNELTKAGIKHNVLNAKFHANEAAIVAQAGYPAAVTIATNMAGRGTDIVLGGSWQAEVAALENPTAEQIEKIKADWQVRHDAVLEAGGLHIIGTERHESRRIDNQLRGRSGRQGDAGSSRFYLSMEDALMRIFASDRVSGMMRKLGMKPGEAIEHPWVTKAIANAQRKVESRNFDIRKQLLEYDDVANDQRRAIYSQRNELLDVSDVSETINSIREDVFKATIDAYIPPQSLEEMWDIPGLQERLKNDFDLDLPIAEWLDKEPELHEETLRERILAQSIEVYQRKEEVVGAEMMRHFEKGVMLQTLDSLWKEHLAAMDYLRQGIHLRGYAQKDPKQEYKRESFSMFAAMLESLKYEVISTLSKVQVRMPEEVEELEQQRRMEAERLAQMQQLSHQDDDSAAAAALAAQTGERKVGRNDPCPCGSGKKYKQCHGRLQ
Sialic acid-binding Ig-like lectin 9 (Homo sapiens), sequence (Q9Y336 whole entry): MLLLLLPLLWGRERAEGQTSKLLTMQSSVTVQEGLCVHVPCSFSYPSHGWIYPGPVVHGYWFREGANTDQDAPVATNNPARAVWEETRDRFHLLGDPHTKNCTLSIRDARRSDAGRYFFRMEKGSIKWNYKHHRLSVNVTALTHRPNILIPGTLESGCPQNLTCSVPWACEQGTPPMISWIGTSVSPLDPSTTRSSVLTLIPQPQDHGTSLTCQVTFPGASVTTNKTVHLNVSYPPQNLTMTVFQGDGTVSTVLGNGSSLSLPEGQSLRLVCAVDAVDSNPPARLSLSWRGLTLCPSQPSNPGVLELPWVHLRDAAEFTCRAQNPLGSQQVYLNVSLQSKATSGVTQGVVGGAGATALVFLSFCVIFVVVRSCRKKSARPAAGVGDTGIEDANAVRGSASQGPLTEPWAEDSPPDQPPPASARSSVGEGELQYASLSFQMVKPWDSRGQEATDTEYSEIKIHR

As to `CCc1nccn1C1CCCN(C(=O)c2cnn(C)c2C2CC2)C1` (stereo not given), the Percent Effect is -5.61% in assay [1]; 8.11% in assay [2]; -0.679% in assay [3]; 1.6% in assay [4]; -6.51% with Trypanosoma cruzi; -4.41% in [5]. Besides, the Percent Effect in assay [6] was 6.49%; in the assay listed under Homo sapiens it was 23.9%; in assay [7], 3.45%; in assay [8] it was 6.17%; in assay [9], -2.99%.
For the compound `CN(Cc1cnccn1)C(=O)c1ccnc(OC2CCC2)c1`, the Percent Effect was 2.54% in [1]; -2.7% in [2]; 1.16% in assay [3]; 4.85% in assay [4]; 0.193% with Trypanosoma cruzi; 1.43% in assay [5]. Also, the Percent Effect in [6] was 1.9%; in the assay listed under Homo sapiens, 4.71%; in assay [7] it was -0.529%; in assay [8] it was 4.88%; in [9], 8.01%.
As to `CCN(C(=O)Nc1cccnc1OC)C1CC1`, the Percent Effect in assay [1] was -6.66%; in assay [2], 15.6%; in assay [3], -6.43%; in [4], 15.2%; in the assay on Trypanosoma cruzi it was 5.24%; in assay [5], -3.2%. In addition, the Percent Effect is 7.6% in assay [6]; 5.42% in the assay filed under Homo sapiens; 4.85% in assay [7]; 19.5% in [8]; -9.65% in [9].
In the case of `Cc1ccc(CNC(=O)NCc2cccnc2N(C)C)s1`, the Percent Effect in assay [1] was -4.97%; in assay [2], 15.6%; in assay [3] it was 7.34%; in [4], 4.07%; with Trypanosoma cruzi it was -4.68%; in [5], -3.2%. Also, the Percent Effect in assay [6] is 1.35%; in the assay filed under Homo sapiens it was 19.1%; in assay [7], 8.74%; in [8], 12.2%; in assay [9], -5.69%.
Consider `Cc1csc(CN2CC[C@H]3C[C@H](c4nnc(C)[nH]4)O[C@@H]3C2)n1`, for which the Percent Effect in assay [1] was 1.54%; in [2] it was 16.4%; in assay [3] it was 0.599%; in assay [4] it was 0.797%; with Trypanosoma cruzi it was -0.397%; in assay [5] it was 2.4%. Also, the Percent Effect in assay [6] was 9.33%; in the assay listed under Homo sapiens it was 17.3%; in assay [7], 3.12%; in assay [8], -102%; in [9], -5.22%.
In the case of `CC(O)CN1CCN(C(=O)c2ccc(Br)o2)CC1` (stereo not given), the Percent Effect is -4.28% in assay [1]; 15.8% in [2]; 17.9% in assay [3]; -7.51% in assay [4]; -3.57% with Trypanosoma cruzi; 3.45% in [5]. Further, the Percent Effect in assay [6] was 8.69%; in the assay listed under Homo sapiens it was 22.7%; in assay [7] it was 4.41%; in assay [8] it was 9.76%; in [9], -12.7%.
With `CCNC(=O)c1cnc(Cc2ccc(F)cc2)s1`, the Percent Effect was -3.2% in assay [1]; -2.67% in assay [2]; 3.74% in assay [3]; 1.03% in assay [4]; -1.27% with Trypanosoma cruzi; 4.17% in [5]. Also, the Percent Effect in [6] is 8.72%; in the assay filed under Homo sapiens, 14.1%; in assay [7], 3.83%; in [8], 8.64%; in assay [9], -2.95%.
Consider `O=C(NCc1nnc2n1CCC2)N(Cc1ccco1)C1CC1`, for which the Percent Effect was -0.0964% in [1]; 8.11% in [2]; -2.14% in assay [3]; 3.8% in assay [4]; -2.12% in the assay with Trypanosoma cruzi; -2.86% in [5]. The Percent Effect in assay [6] was 20.3%; in the assay listed under Homo sapiens it was 14.6%; in assay [7] it was 3.7%; in [8], 12.2%; in assay [9], -2.31%.
`Cn1cccc1C(CNC(=O)c1ccc(F)cc1F)N1CCCCCC1` (stereo not given): the Percent Effect is -3.52% in assay [1]; 15.6% in assay [2]; -9.64% in assay [3]; -10.9% in assay [4]; 6.21% in the assay on Trypanosoma cruzi; -3.23% in assay [5]. The Percent Effect is 17.9% in assay [6]; 11% in the assay filed under Homo sapiens; 8.47% in assay [7]; 21.8% in [8]; -12.6% in [9].
For the compound `O=C(NCCN1CCc2ccccc2C1)c1scnc1Cl`, the Percent Effect is -2.6% in [1]; 13.2% in assay [2]; -2.29% in assay [3]; -8.63% in [4]; 6.26% in the assay with Trypanosoma cruzi; -3.24% in assay [5]. Further, the Percent Effect in [6] was 18%; in the assay listed under Homo sapiens, 6.79%; in assay [7] it was -6.4%; in [8] it was 23.5%; in assay [9], -6.08%.

The values are drawn from ChEMBL document CHEMBL3988442, “University of Dundee, Small-Polar-MMV Screening Library” (2021).
